Measured values from PubChem BioAssay (Tox21).
Records with an inconclusive call do not appear. Unmarked numbers belong to inactive results. The source made the active and inactive calls. Calls follow the shape of the dose curve; as a rule, active = well fitted cell-killing curve with a large enough effect in the repeat runs; inconclusive = weak or mixed curves; inactive = flat fitted curve, though single readings scatter.

Assay: qHTS assay to identify small molecule antagonists of the estrogen receptor beta (ER-beta) signaling pathway - cell viability counter screen (AID 1259382); also: nearly all actives have a fitted effect of over 55% in size
Conditions: ER-beta-UAS-bla HEK293T viability, CellTiter-Glo luminescence, 16 h; series mostly up to 92.4 µM
Text: U.S. Tox21 Program National Center for Advancing Translational Sciences [NCATS] NIH Chemical Genomics Center [NCGC] U.S. Environmental Protection Agency [EPA] National Institutes of Environmental Health Sciences [NIEHS] National Toxicology Program [NTP] U.S. Food and Drug Administration [FDA] Tox21 Assay Overview: Estrogen receptor (ER), a nuclear hormone receptor, plays an important role in development, metabolic homeostasis and reproduction. Two subtypes of ER, ER-alpha and ER-beta, have similar expression patterns with some uniqueness in both types. Endocrine disrupting chemicals (EDCs) and their interactions with steroid hormone receptors like ER causes disruption of normal endocrine function. To identify the compounds that inhibit ER signaling, an ER-beta-UAS-bla GripTite cell line (Life Technologies, Madison, WI, USA) containing a beta-lactamase reporter gene under the control of an UAS response element was used to screen Tox21 10K compound library. The cytotoxicity of the Tox21 compound library against the ER-beta-bla cell line was tested in parallel by measuring the cell viability using CellTiter-Glo assay in the same wells.
Tox21 Assay Protocol Summary: ER-beta-UAS-bla HEK293T cells were dispensed at 2,000 cells/4 uL of assay medium containing 2% charcoal stripped FBS per well into black wall/clear-bottom 1536-well plates using a Multidrop Combi (ThermoFisher Scientific, Waltham, MA) dispenser. After the assay plates were incubated at a 37C and 5% CO2 for 6 hr, 23 nL of compounds dissolved in DMSO, positive controls or DMSO only was transferred to the assay plate by a Pintool station (Kalypsys, San Diego, CA), followed by addition of 1 uL (1nM as final concentration) of 17-beta-estradiol (E2) in assay medium using a Flying Reagent Dispenser (FRD, Aurora Discovery, San Diego, CA). The plates were incubated at 37C and 5% CO2 for 16 hr. Then 1 uL of LiveBLAzer B/G FRET substrate was added using a Flying Reagent Dispenser, the plates were incubated at room temperature for 2 hours, and fluorescence intensity was measured by an Envision plate reader (PerkinElmer, Shelton, CT). For cell viability readout that measures cytotoxicity, 4 uL/well of CellTiter-Glo reagent was added into the assay plates using a FRD. After 30 min incubation at room temperature, the luminescence intensity in the plates was measured using a ViewLux (PerkinElmer) plate reader.
% is scaled to controls: 0 for no effect and ±100 for the full control effect.

**Q.** Which outcome does the source give for `C1CCC2(CCCCO2)OC1` here?
**A.** inactive

**Q.** Which outcome does the source give for `O=[N+]([O-])c1ccc(/C=N\O)o1` here?
**A.** inactive

**Q.** With `CCN[C@@H]1C[C@H](N)[C@@H](OC2OC(CN)=CCC2N)[C@H](O)[C@H]1O[C@H]1OC[C@](C)(O)[C@H](NC)[C@H]1O` (stereo not given in full) as the compound, how does the activity change, negative = cytotoxicity read?
**A.** 16.4% [at 0.349 µM]

**Q.** For `CN(C)CCCN(C)CCCN(C)C`, which outcome is on record?
**A.** inactive

**Q.** For `CC1=CCC(O)(C(C)C)CC1` (stereo not given), which outcome is on record?
**A.** inactive

**Q.** For `O=Cc1cccc(Br)c1`, which outcome is on record?
**A.** inactive

**Q.** For `O=C(O)c1cn(C2CC2)c2cc(N3CCNCC3)c(F)cc2c1=O`, which outcome is on record?
**A.** inactive

**Q.** For `CN1CCN(c2cc3c(nn2)Oc2ccccc2N3C)CC1`, which activity change, negative = cytotoxicity is on record?
**A.** -0.299% [at 19 µM]

**Q.** With `O=C1NC(=O)C2CC=CCC12` (stereo not given) as the compound, how does the outcome read?
**A.** inactive

**Q.** Which outcome does the source give for `CCCCOCCOC(=O)COc1cc(Cl)c(Cl)cc1Cl` here?
**A.** inactive

**Q.** For `C[C@H]1C[C@H]2[C@@H]3CCC4=CC(=O)C=C[C@]4(C)[C@H]3C(=O)C[C@]2(C)[C@@]1(O)C(=O)CO`, which outcome is on record?
**A.** inactive

**Q.** With `CCOc1ccc2nc(S(N)(=O)=O)sc2c1` as the compound, how does the outcome read?
**A.** inactive

**Q.** Which outcome does the source give for `C=C(C)C(=O)OCC(O)CO` (stereo not given) here?
**A.** inactive

**Q.** For `CCN(CC#N)c1cccc(C)c1`, which outcome is on record?
**A.** inactive

**Q.** For `O=C(O)CNC(=O)c1ccccc1`, which outcome is on record?
**A.** inactive

**Q.** With `CCN[C@H]1C[C@H](C)S(=O)(=O)c2sc(S(N)(=O)=O)cc21` as the compound, how does the outcome read?
**A.** inactive

**Q.** Which outcome does the source give for `CC(=O)c1cnccn1` here?
**A.** inactive

**Q.** With `CO[C@@]1(NC(=O)CSC[C@@H](N)C(=O)O)C(=O)N2C(C(=O)O)=C(CSc3nnnn3C)CS[C@@H]21` as the compound, how does the outcome read?
**A.** inactive

**Q.** Which outcome does the source give for `NC(CCC(=O)O)C(=O)O` (stereo not given) here?
**A.** inactive

**Q.** Which outcome does the source give for `c1coc(CNc2ncnc3nc[nH]c23)c1` here?
**A.** inactive

**Q.** With `CCC(C)(CN(C)C)OC(=O)c1ccccc1` (stereo not given) as the compound, how does the outcome read?
**A.** inactive

**Q.** With `CN(C)[C@@H]1C(=O)C(C(=O)NCN2CCCC2)=C(O)[C@@]2(O)C(=O)C3=C(O)c4c(O)cccc4[C@@](C)(O)C3C[C@@H]12` (stereo not given in full) as the compound, how does the outcome read?
**A.** inactive

**Q.** With `OCCCCCO` as the compound, how does the outcome read?
**A.** inactive

**Q.** Which outcome does the source give for `Cc1ccccc1N=C(N)N=C(N)N` here?
**A.** inactive

**Q.** For `CC(=O)O[C@@]12CO[C@@H]1C[C@H](O)[C@@]1(C)C(=O)[C@H](O)C3=C(C)[C@@H](OC(=O)[C@H](O)[C@@H](NC(=O)OC(C)(C)C)c4ccccc4)C[C@@](O)([C@@H](OC(=O)c4ccccc4)[C@H]21)C3(C)C`, which outcome is on record?
**A.** inactive

**Q.** With `CC1(C)OC[C@@H](COC(=O)CCc2ccc(OC[C@@H](O)CNCCNC(=O)N3CCOCC3)cc2)O1` as the compound, how does the outcome read?
**A.** inactive

**Q.** With `CNCCO` as the compound, how does the outcome read?
**A.** inactive

**Q.** For `[K+]`, which outcome is on record?
**A.** inactive

**Q.** For `CCCC(=O)O[C@]1(C(=O)CC)CC[C@H]2[C@@H]3CCC4=CC(=O)CC[C@]4(C)[C@H]3[C@@H](O)C[C@@]21C`, which outcome is on record?
**A.** inactive

**Q.** For `N[C@H](C(=O)O)[C@@H](O)c1ccc(O)c(O)c1`, which outcome is on record?
**A.** inactive

**Q.** Which outcome does the source give for `CC(CC=O)CC(C)(C)C` (stereo not given) here?
**A.** inactive

**Q.** For `CCCc1ncc(C[n+]2ccccc2C)c(N)n1`, which outcome is on record?
**A.** inactive

**Q.** For `O=C1CCCCCCCCCCCCCCO1`, which outcome is on record?
**A.** inactive

**Q.** Which outcome does the source give for `CN(C)CCCCCCN(C)C` here?
**A.** inactive

**Q.** With `C=C(C)C(=O)OCCOCCOCCOCCOC(=O)C(=C)C` as the compound, how does the outcome read?
**A.** inactive

**Q.** With `COc1cc(C)nc(-n2nc(C)cc2OC)n1` as the compound, how does the outcome read?
**A.** inactive

**Q.** Which outcome does the source give for `NCCCC(N)(C(=O)O)C(F)F` (stereo not given) here?
**A.** inactive

**Q.** With `C=C[Si](OC(C)=O)(OC(C)=O)OC(C)=O` as the compound, how does the outcome read?
**A.** inactive

**Q.** Which outcome does the source give for `NCCCC[C@H](N[C@@H](CCc1ccccc1)C(=O)O)C(=O)N1CCC[C@H]1C(=O)O` here?
**A.** inactive

**Q.** For `CCCc1nn(C)c2c(=O)[nH]c(-c3cc(S(=O)(=O)N4CCN(C)CC4)ccc3OCC)nc12`, which outcome is on record?
**A.** inactive
